# Results: PubChem BioAssay (NCI)
# This is part of a sample that, as a whole, favours compounds with a hit. Of some 79,000 tested, about 15% had one in any assay. The source made the active and inactive calls. No stated cut-off is given here; in the data, active means growth inhibition above about 70%; inactive means the rest.
# Assay: NCI Yeast Anticancer Drug Screen. Data for the cln2 rad14 strain (AID 165);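 further: 0% = growth equal to vehicle treated cultures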
# Conditions: S. cerevisiae cln2 rad14 strain, at 50.0 µM, hits give high values
# Description: Growth inhibition of yeast strains with defined genetic alterations is measured as a screen for potential anti-cancer activity. Selected strains with alterations in DNA damage repair or cell cycle control were exposed to compounds and growth inhibition was measured relative to vehicle treated controls. The strain used in this assay is cln2 rad14
row,Structure (SMILES),growth inhibition
1,COC(=O)c1ccc(C)[nH]1,26.6% (inactive)
2,Cc1ccc(NC(=O)/C(CC(=O)c2sc(Nc3ccccc3Cl)nc2C)=N\Nc2ccc([N+](=O)[O-])cc2[N+](=O)[O-])c(C)c1,-12.1% (inactive)
3,Nc1c(S(=O)(=O)O)cc(Nc2cccc(S(N)(=O)=O)c2)c2c1C(=O)c1ccccc1C2=O,-7.65% (inactive)
4,O=c1cc(-c2ccccc2)oc2c(N=Nc3ccccc3)ccc(O)c12,25.4% (inactive)
5,c1ccc(C2CCCN2)cc1 (stereo not given),6.25% (inactive)
6,BrC/C(=N\N1CCCCC1)c1ccc(Br)cc1,24.6% (inactive)
7,SC1c2ccccc2-c2ccccc21,7.25% (inactive)
8,Cc1ccc2cc(C)c(C)cc2c1,16.1% (inactive)
9,CCOC(=O)c1c(Br)c(-c2ccc(OC)cc2)c(Br)n1C,-48% (inactive)
10,COc1ccc2c(c1OC)C(Cc1ccccc1)N1CCc3cc4c(cc3C1C2)OCO4 (stereo not given),50.8% (inactive)
11,Cc1ncc2c(n1)NC(=O)NC2,0.9% (inactive)
12,CC(C)(C)CC(C)(C)N(CSc1ccc2ccccc2c1)CSc1ccc2ccccc2c1,13.6% (inactive)
13,CCn1cc(C(=O)O)c(=O)c2ccc(-c3ccncc3)cc21,-7.85% (inactive)
14,C/C(=N/N(CCCCN(/N=C(/C)c1ccccc1)c1ccccc1)c1ccccc1)c1ccccc1,26.3% (inactive)
15,CCOC(=O)N1C=Cc2ccccc2C1C(=N)N (stereo not given),-7.7% (inactive)
16,CC(C)C1OC2(CCCC2)OCC1(C)C (stereo not given),-21.8% (inactive)
17,O=C(Nc1ccccc1)c1ccc(I)cc1,-7.35% (inactive)
18,CC(C)C[N+](=O)[O-],-12.7% (inactive)
19,OC12C=CC(CCCC1)O2 (stereo not given),3.2% (inactive)
20,CCOC(OC(C)=O)[C@@H]1C=C[C@H](C)N(c2ccc([N+](=O)[O-])cc2)O1 (stereo not given in full),18.1% (inactive)

row,Structure (SMILES),growth inhibition
1,COc1ccccc1NC(=O)NCCN1CCCC1,-8.9% (inactive)
2,CCOC(=O)N1OC2C=CC1CC2 (stereo not given),11.8% (inactive)
3,C=C1CC2(CCC3C4CC=C5CC(O)CCC5(C)C4CCC32C)OC1=O (stereo not given),46.3% (inactive)
4,C=C(C)c1ccc(B2Nc3ccccc3N2)cc1,18.8% (inactive)
5,CC1(CCl)Nc2ccccc2C(=O)N1c1ccccc1 (stereo not given),4.2% (inactive)
6,Oc1c(Cl)cccc1CN1CCOCC1,25.1% (inactive)
7,CNC(=S)/C(C(C)=O)=C(\C)Nc1ccccc1,-32.1% (inactive)
8,CN(c1ccccc1Cl)S(=O)(=O)c1ccc([N+](=O)[O-])cc1,3.9% (inactive)
9,O=C(/C=C/c1ccccc1)c1ccc(O)cc1O,-27.1% (inactive)
10,CCN(Cc1ccccc1)C(=O)Nc1c(Cl)cccc1Cl,-1.5% (inactive)
11,CNC(=O)C(C)Oc1ccc(OCC2CCCCC2)cc1 (stereo not given),-35.5% (inactive)
12,CSc1nc2cc(C)c(C)cc2[nH]1,-25.5% (inactive)
13,O=C1C2CCC(C2)C12CC1(c3ccccc3)C(=O)c3ccccc3N1O2 (stereo not given),8.85% (inactive)
14,CCOC(=O)Cc1ccc(OC)c(OC)c1,-17.1% (inactive)
15,COC(=O)C(C#N)(CCC(=O)c1ccccc1)CCC(=O)c1ccccc1,-8.65% (inactive)
16,CC(Oc1ccccc1)C(O)(c1ccc(N(C)C)cc1)c1ccc(N(C)C)cc1 (stereo not given),8.15% (inactive)
17,Cc1cccc(NC(=O)c2ccc(Cl)cc2Cl)n1 (tested in a mixture with another compound),-25.6% (inactive)
18,NC(=S)c1ccc[n+]([O-])c1,-13.7% (inactive)
19,CN(C)c1ccc(/C=C/c2ccccc2)cc1,-15.1% (inactive)
20,N#Cc1cc([N+](=O)[O-])ccc1NC(=O)C(=O)C(C(=O)c1ccc2ccccc2c1)C1OCc2ccccc21 (stereo not given),36.1% (inactive)
